From PubChem BioAssay
Pf growth 96h: P. falciparum growth inhibition at 96 hours; Potency, µM (doses to about 28.7 µM), inactives show at the highest dose activity change, negative = inhibition, most hits filed as inhibitors; 6.9% of 320,000 active; P. falciparum luciferase reporter growth, 96 h; AID 504834
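Compounds incubated with erythrocytes infected by luciferase-expressing P. falciparum (2% hematocrit, 0.05% parasitemia final) for 96 hours, 37 C in 5% CO2. Growth inhibition scored as decreased luciferase luminescence.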
Vaccinia Venus: vaccinia inhibition (Venus reporter); Vaccinia virus Venus reporter expression, fluorescence; Potency, µM (series often up to 36.5 µM), without a hit: at the top dose activity change, negative = inhibition, hits mostly inhibitors; 0.46% of 330,000 active; AID 720580; calls by dose curve; tested in A549 cells; further: nearly all actives have a fitted effect of over 30% in size
VACV mCherry inh: inhibitors of vaccinia virus infection (mCherry reporter signal); AID 720579; 0.63% of 310,000 active; Vaccinia virus mCherry reporter infection, fluorescence; Potency, µM (series often up to 36.5 µM), for the others: top-dose activity change, negative = inhibition, most hits filed as inhibitors; calls by dose curve; tested in A549 cells; further: nearly all actives have a fitted effect of over 35% in size
AMA1 RON2 block: disrupts binding of P. falciparum AMA1 to RON2; Potency, µM (top dose mostly 58.2 µM), for inactives: at the highest dose activity change, negative = inhibition, most hits filed as inhibitors; 0.2% of 360,000 active; AID 720542; AlphaScreen AMA1-biotinylated RON2 peptide binding;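 further: 0% = vehicle wells and -100% = peptide control; nearly all actives have a fitted effect of over 45% in size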
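AMA1 (3D7) with his tag at 25 nM final met compounds first, then biotinylated RON2 peptide at 25 nM; detection used donor plus acceptor beads, 10 µg/mL apiece, read by AlphaScreen after 30 min at room temperature.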
Pf growth 48h: P. falciparum growth inhibition at 48 hours (one generation); P. falciparum luciferase growth in erythrocytes, 48 h; Potency, µM (highest dose often 28.7 µM), without a hit: at the top dose activity change, negative = inhibition, usual class: inhibitors; 5.9% of 310,000 active
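Firefly luciferase activity from engineered P. falciparum reports growth; inhibitors lower the luminescent signal. Cultures contained 2% hematocrit erythrocytes at 0.1% final parasitemia.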
Active calls of the source: *; i = inactive; ? = inconclusive; · = no result shown; [ ] = dose if it differs, or a comment. Most compounds without a hit are left out; they make up all but 8.7% or so of the library. Unless noted, the call rests on the fitted dose curve; in most records, active means well fitted curve in the direction sought with a large enough effect; inconclusive means small, poorly fitted or top-dose-only effect, or another doubt; inactive means no such curve, though single readings can be large; an effect the other way counts as inactive or inconclusive. Unless noted, on the % scale 0 is the no-effect control and ±100 the full control effect; potency means the concentration at half of the fitted maximal effect.

SMILES	Pf growth 96h	Vaccinia Venus	VACV mCherry inh	AMA1 RON2 block	Pf growth 48h
O=C1N(c2ccccc2)c2ccccc2C1(Cc1ccncc1)Cc1ccncc1	?	-15.1%	i	3.6%	?
CCCN1CCN(CCCNC(=S)Nc2ccc3nc(N4CCN(CC)CC4)cc(C)c3c2)CC1	-1.0%	·	·	-0.5%	?
COc1cc2nc(NCCc3ccc(Cl)cc3)n3nc(-c4ccccc4)nc3c2cc1OC	·	-9.3%	i	·	·
CCCNC(=O)Cn1c(=O)/c(=C\c2ccc(-c3cccc([N+](=O)[O-])c3)o2)s/c1=C\C(=O)C(C)(C)C	1.31µM*	-6.5%	-14.3%	-6.9%	1.65µM*
CC(C)c1ccc(NC(=O)c2ccc(CN3CC(=O)N4CCCCC4C3=O)cc2)cc1 (stereo not drawn)	·	-15.2%	i	·	·
CC1=C(C(=O)Nc2ccccc2)C(c2ccco2)C(C#N)=C(SCc2ccccc2)N1 (stereo not drawn)	·	·	·	·	8.28µM*
CCOc1ccc(C2NC(=O)Cc3cc(OC)c(OC)cc32)cc1 (stereo not drawn)	?	-29.9%	i	3.6%	-28.0%
C=C(NC(=O)C(=C)NC(=O)c1csc(C2=NC3c4csc(n4)C4NC(=O)c5csc(n5)C(C(C)(O)C(C)O)NC(=O)C5CSC(=N5)C(=CC)NC(=O)C(C(C)O)NC(=O)c5csc(n5)C3(CC2)NC(=O)C(C)NC(=O)C(=C)NC(=O)C(C)NC(=O)C(C(C)CC)NC2C=Cc3c(C(C)O)cc(nc3C2O)C(=O)OC4C)n1)C(N)=O (stereo not drawn)	·	-10.0%	-12.9%	·	·
COc1cc(NC(=O)C2CCC(CNc3c(N4CCCCC4)c(=O)c3=O)CC2)cc(OC)c1 (stereo not drawn)	5.1%	-16.7%	-11.7%	-2.6%	11.7µM*
COC(=O)[C@H]1C2CC3c4[nH]c5ccccc5c4CCN3CC2CC[C@@H]1O (stereo partly drawn)	·	-12.3%	-12.7%	·	·
Cc1nc(C)n(CC(=O)N2CCOc3ccc(CN4CCN(C)C[C@@H]4c4ccccc4)cc3C2)n1	·	-9.5%	-4.1%	·	·
Cc1cc(F)ccc1NCC(=O)Nc1ccc(Br)cc1C	-23.6%	-18.6%	-5.3%	-16.9%	-4.9%
COc1ccc(NC(=O)Nc2nnc(N3CCCC3)s2)cc1	·	-9.3%	0.8%	·	·
O=S(=O)(NCc1c(Cl)cccc1Oc1ccccc1)c1ccc(F)cc1	?	·	·	3.1%	9.28µM*
CC[C@@]1(c2ccccc2OC)ON(c2ccccc2C(F)(F)F)C1=O	?	?	?	4.8%	0.586µM*
CNC(=O)c1c(NC(=O)C(C)C)sc2c1CCC2	-8.6%	-5.0%	16.4%	4.4%	2.33µM*
CN(Cc1ccccc1)c1nc(-c2ccc(F)cc2)cc(C(F)(F)F)n1	·	-0.6%	-12.8%	·	·
CN(C)CCCN(C(=O)c1ccc2c(c1)CCCC2)c1nc2ccc(Cl)cc2s1	1.85µM*	?	?	?	8.28µM*
c1ccc(CCc2nc(-c3cccnc3)no2)cc1	?	-15.2%	-20.9%	8.2%	41.8%
Cc1ccc(CN(C(=O)COc2ccc(Cl)cc2Cl)C2CCS(=O)(=O)C2)o1 (stereo not drawn)	·	-1.2%	5.3%	·	·
COc1cccc(NC(=O)C2CCN(C(=O)N3CC(C)Oc4ccccc43)CC2)c1 (stereo not drawn)	·	-5.7%	-11.7%	·	·
CCc1cccc(C)c1NC(=O)Cn1ncc2c3ccccc3n(Cc3ccccc3)c2c1=O	·	-5.3%	-4.8%	·	·
O=C(Nc1nc(-c2ccccn2)cs1)c1ccc2c(c1)OCCO2	?	?	11.2µM*	28.2%	220.4%
COc1ccc2cc(-c3cc(C(=O)O)c4ccccc4n3)ccc2c1	44.2%	4.0%	10µM*	11.5%	-31.6%
COc1ccccc1N1CCN(S(=O)(=O)CCNC(=O)Cc2ccc(Cl)cc2)CC1	·	?	-29.3%	·	·
SMILES	Pf growth 96h	Vaccinia Venus	VACV mCherry inh	AMA1 RON2 block	Pf growth 48h
COc1ccc(C2c3c(ncn(CCN4CCOCC4)c3=N)Oc3ccc4ccccc4c32)cc1OC (stereo not drawn)	0.586µM*	-14.6%	i	-2.3%	4.15µM*
CC(C)N(Cc1nc(-c2ccccc2)no1)C(=O)C(Cl)(Cl)Cl	-31.5%[1.15 µM]	-8.3%	-12.2%	5.0%	1.85µM*
COc1cnc(-c2ccccn2)nc1Sc1ccc(Cl)cc1	1.65µM*	·	·	42.5%	2.33µM*
Cc1cc(NCCCN2CCOCC2)n2nc(C)c(-c3ccc(F)cc3)c2n1	-13.0%	?	?	?	7.38µM*
CCOc1ccc(-c2cn3c(n2)sc2cc(C(=O)NCCCc4ccccc4)ccc23)cc1	·	-16.8%	-19.3%	·	·
CC(=C/c1ccccc1)/C=N/N1CCN(Cc2ccc(C)cc2)CC1	47.6%	-9.1%	i	-26.6%	31.2%
COc1ccc(OC)c(NC2=NC3(CCCC3)N=C(N)N2)c1	·	·	·	1.7%	-21.5%
Nc1c(C(=O)Nc2ccc(S(=O)(=O)N3CCCC3)cc2)sc2nc3ccc(OC(F)(F)F)cc3cc12	200.0%	-10.9%	-17.6%	11.0%	10.4µM*
COc1ccc(C(=O)N2CCC(NC(=O)C(Cc3ccccc3OC)NC(C)=O)CC2)cc1 (stereo not drawn)	19.0%	-3.5%	-11.7%	-2.5%	-18.2%
Cc1ccccc1[C@@]1(C)ON(c2ccccc2C(F)(F)F)C1=O	1.04µM*	?	?	41.2%	1.65µM*
O=C(O)CCC(=O)N1CCc2cc(S(=O)(=O)NCc3ccc(Cl)cc3)ccc21	11.7µM*	-19.8%	i	7.3%	10.0%
CN(C(=O)CC1C(=O)NCCN1CC(c1ccccc1)c1ccccc1)C(C1CC1)C1CC1 (stereo not drawn)	?	·	·	-6.8%	?
COC(=O)c1c(OCc2ccccc2)cc(=O)n2c1CCN(Cc1cccc(C)n1)CC2	·	0.0%	-0.5%	·	·
CCOCCn1c(=NC(=O)CSCC(=O)Nc2cc(C)on2)sc2cc(OC)ccc21	5.22µM*	·	·	-8.0%	5.22µM*
C/C=C\C=C\C(=O)N1CC2(CC(c3cccc(NC(=O)COc4ccc(Cl)cc4)c3)=NO2)C[C@H]1C(N)=O (stereo partly drawn)	10.4µM*	-14.9%	i	1.9%	13.1µM*
O=C1C=C(c2cccc(Cl)c2O)C[C@@H](c2ccc(Cl)cc2)C1	1.47µM*	-15.7%	-21.8%	0.0%	2.94µM*
O=C(NCC1(N2CCCCC2)CCCCC1)c1ccc(-n2cc(NC(=O)c3cccnc3)cn2)cc1	·	-17.4%	-11.9%	·	·
CC(C)(C)NC(=O)NC(=O)COC(=O)Cn1cnc2ccccc2c1=O	-3.0%	·	·	-2.1%	11.7µM*
COc1ccccc1CC(=O)Nc1cccc(C(=O)NN2C(=O)c3ccccc3C2=O)c1	9.28µM*	-6.0%	-20.5%	12.3%	-2.3%
COc1ccc(Nc2c3c(nc4ccccc24)CCC3)c(OC)c1	-14.5%	?	?	-5.6%	?
COc1ccc(NS(=O)(=O)c2ccc(N3CCOCC3)c(NC(=O)c3ccco3)c2)cc1	-18.4%	-18.4%	-27.0%	-19.5%	?
CCN1C(=O)/C(=C2\SC(=S)N(CCCOC)C2=O)c2ccccc21	10.4µM*	-21.2%	·	-15.2%	?
Cc1cccc(NC2=C/C(=N/S(=O)(=O)c3cccs3)c3ccccc3C2=O)c1	-8.8%	-0.1%	i	?	0.522µM*
CCOC(=O)CNc1ncnc2c1nnn2C	·	-2.9%	-14.3%	·	·
COc1ccccc1C(=O)NCCC(=O)Nc1cccc(S(=O)(=O)N2CCCC2)c1	?	·	·	1.9%	3.29µM*
COc1cc(CN2CCCC(CO)(Cc3ccccc3)C2)ccc1O (stereo not drawn)	10.4µM*	-13.9%	-15.2%	-16.5%	16.4%
